Here are results for 15 compounds from PubChem BioAssay (NCATS).

Assay [1] can be described thus: Quantitative High-Throughput drug screen in 47 multiple myeloma cell lines against the NCATS MIPE library collection: KMS26_JCRB cell viability assay (AID 1918975). Further: nearly all actives have a fitted effect of over 45% in size. In short, it runs like this:
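qHTS of the MIPE 4.0 collection: 500 myeloma cells/well, 48 h drug exposure at 37C in 5% CO2, then CellTiter-Glo for 5 min at room temperature before luminescence reading.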

Assay [2] is described as follows: Quantitative High-Throughput drug screen in 47 multiple myeloma cell lines against the NCATS MIPE library collection: MMM1_PLB cell viability assay (AID 1918976). Further: nearly all actives have a fitted effect of over 35% in size. Summed up:
(§1)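 Viability after 48 h drug exposure was measured as ATP-dependent luminescence. Cells, 500 per well, sat at 37 °C under 5% CO2; DMSO wells set 100%, media-only wells 0%.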

The nature of assay [3]: Quantitative High-Throughput drug screen in 47 multiple myeloma cell lines against the NCATS MIPE library collection: MOLP8_DSMZ cell viability assay (AID 1918977). Further: nearly all actives have a fitted effect of over 45% in size. Summed up: as §1
The nature of assay [4]: Quantitative High-Throughput drug screen in 47 multiple myeloma cell lines against the NCATS MIPE library collection: OCIMY1_PLB cell viability assay (AID 1918979). Further: nearly all actives have a fitted effect of over 35% in size. Summed up:
as §1

Assay [5] is described as follows: Quantitative High-Throughput drug screen in 47 multiple myeloma cell lines against the NCATS MIPE library collection: MM1S_ATCC cell viability assay (AID 1918980). Further: nearly all actives have a fitted effect of over 45% in size. Summed up: as §1
Assay [6] is described as follows: Quantitative High-Throughput drug screen in 47 multiple myeloma cell lines against the NCATS MIPE library collection: MM1R_ATCC cell viability assay (AID 1918981). Further: nearly all actives have a fitted effect of over 35% in size. In short, it runs like this: as §1
The nature of assay [7]: Quantitative High-Throughput drug screen in 47 multiple myeloma cell lines against the NCATS MIPE library collection: LP1_DSMZ cell viability assay (AID 1918982). Further: nearly all actives have a fitted effect of over 35% in size. Summed up: as §1
Assay [8] in a line: Quantitative High-Throughput drug screen in 47 multiple myeloma cell lines against the NCATS MIPE library collection: KMS28PE_JCRB cell viability assay (AID 1918983). Further: nearly all actives have a fitted effect of over 35% in size. Summed up: as §1
The nature of assay [9]: Quantitative High-Throughput drug screen in 47 multiple myeloma cell lines against the NCATS MIPE library collection: NCIH929_DSMZ cell viability assay (AID 1918978). Further: nearly all actives have a fitted effect of over 35% in size. In short, it runs like this: as §1
Assay [10] can be described thus: Quantitative High-Throughput drug screen in 47 multiple myeloma cell lines against the NCATS MIPE library collection: L363_DSMZ cell viability assay (AID 1918984). Further: nearly all actives have a fitted effect of over 40% in size. Summed up: as §1

Records with an inconclusive call do not appear. Active and inactive are the calls of the source. The call rests on the fitted dose curve; in most records, active means well fitted curve in the direction sought with a large enough effect; inconclusive means small, poorly fitted or top-dose-only effect, or another doubt; inactive means no such curve, though single readings can be large; an effect the other way counts as inactive or inconclusive.
Potency means the concentration at half of the fitted maximal effect.

In the case of `O=C(Nc1nc2cccc(-c3ccc(CN4CCS(=O)(=O)CC4)cc3)n2n1)C1CC1`, the Potency is 13.2 µM (active) in [1]; 9.35 µM (active) in assay [2]; 14.8 µM (active) in assay [3]; 23.5 µM (active) in assay [4]; 20.9 µM (active) in assay [5]; 14.8 µM (active) in assay [6]. Moreover, the figures for the Potency in [7] and in assay [8] were 20.9 µM (active) and 13.2 µM (active), respectively.
Take `O=C(c1cncc(Br)c1)N1CCC(N2CCCC2)CC1`: the Potency entry in assay [1], in assay [2], in assay [3], in [9], in assay [5] and in assay [10] was “inactive” each time.
As for `Fc1cc(-c2cccc3ncc(-c4cnn(C5CCNCC5)c4)nc23)cc(F)c1CN1CCOCC1`, the Potency was 26.4 µM (active) in assay [1]; 23.5 µM (active) in assay [2]; 18.7 µM (active) in [3]; 8.33 µM (active) in assay [9]; 20.9 µM (active) in assay [5]; 20.9 µM (active) in [6]. In addition, the Potency is 23.5 µM (active) in assay [8] and 6.62 µM (active) in assay [10].
With `Cc1cc(Nc2nc(N[C@@H](C)c3ccc(F)cc3)c(C#N)cc2F)n[nH]1`, the Potency in assay [1] is 8.33 µM (active); in [2], 6.62 µM (active); in [9] it was 13.2 µM (active); in [5], 20.9 µM (active); in assay [6] it was 3.32 µM (active); in assay [8] it was 0.935 µM (active).
As for `COc1cccc2nc(-c3cccs3)nc(NN3C(=O)C=C(C)C3=O)c12`, the Potency was 2.96 µM (active) in assay [1]; 5.9 µM (active) in [2]; 0.235 µM (active) in assay [9]; 0.418 µM (active) in assay [5]; 0.187 µM (active) in assay [6]; 0.187 µM (active) in assay [7]. In [8], the Potency is 2.64 µM (active).
For the compound `COc1cc2c(Oc3ccc(NC(=O)C4(C(=O)Nc5ccc(F)cc5)CC4)cc3F)ccnc2cc1OCCCN1CCOCC1`, the Potency in assay [1] is 16.6 µM (active); in assay [2], 18.7 µM (active); in assay [9], 2.96 µM (active); in assay [4], 14.8 µM (active); in [5], 16.6 µM (active); in assay [6], 4.18 µM (active). Besides, the Potency in [7] was 16.6 µM (active); in assay [8], 4.18 µM (active); in assay [10], 2.96 µM (active).
Turning to `O=C(CCCCCCC(=O)Nc1ccc([C@H]2O[C@@H](CSc3nc(-c4ccccc4)c(-c4ccccc4)o3)C[C@@H](c3ccc(CO)cc3)O2)cc1)NO`, the Potency in assay [1] is 23.5 µM (active); in assay [2], 13.2 µM (active); in [3], 14.8 µM (active); in [9], 9.35 µM (active); in [5] it was 9.35 µM (active); in assay [6] it was 16.6 µM (active). Also, in [8], the Potency was 16.6 µM (active).
For `Cc1ccc(C(=O)Nc2ccc(CN3CCN(C)CC3)c(C(F)(F)F)c2)cc1C#Cc1cnc2cccnn12`, the Potency in assay [1] was 6.62 µM (active); in assay [2] it was 7.43 µM (active); in assay [3], 0.833 µM (active); in assay [9] it was 0.935 µM (active); in assay [5], 4.69 µM (active); in assay [7] it was 5.9 µM (active). The results for the Potency in [8] and in [10] were 5.9 µM (active) and 0.833 µM (active), respectively.
With `CC(=O)Nc1sc2c(c1-c1nc3ccccc3s1)CNC2`, the Potency was 16.6 µM (active) in assay [1]; 14.8 µM (active) in assay [2]; 5.9 µM (active) in assay [3]; 16.6 µM (active) in assay [9]; 14.8 µM (active) in assay [5]; 18.7 µM (active) in [6]. Also, in [8], the Potency was 20.9 µM (active).
In the case of `C#Cc1cccc(Nc2ncnc3cc(OC)c(OCCCCCCC(=O)NO)cc23)c1`, the Potency in assay [1] was 0.105 µM (active); in [2], 0.418 µM (active); in [3] it was 0.166 µM (active); in assay [9] it was 0.0935 µM (active); in [5] it was 0.0235 µM (active); in [7], 0.743 µM (active). The Potency in [8] is 0.118 µM (active); in [10], 0.0526 µM (active).
On to `COc1cc2c(Oc3ccc(-c4cnc(Nc5ccc(F)cc5)n(C)c4=O)cc3F)ccnc2cc1OCCCN1CCOCC1`, for which the Potency in assay [1] was 18.7 µM (active); in [2], 4.69 µM (active); in assay [3], 18.7 µM (active); in [9], 2.64 µM (active); in [5] it was 9.35 µM (active); in assay [7] it was 11.8 µM (active). For the same compound, the Potency in assay [8] is 11.8 µM (active); in [10], 0.833 µM (active).
On to `CCn1cc(-c2ccnc3[nH]c(-c4cccc(CN(C)C)c4)cc23)c(-c2ccc(NC(=O)N(C)C)cc2)n1`, for which the Potency in assay [1] is 18.7 µM (active); in assay [2] it was 14.8 µM (active); in assay [3], 8.33 µM (active); in assay [9] it was 3.32 µM (active); in assay [5], 5.26 µM (active); in assay [6] it was 20.9 µM (active). Further, the results for the Potency in [8] and in assay [10] were 11.8 µM (active) and 2.09 µM (active), respectively.
In the case of `COc1ccc(F)c(F)c1C(=O)c1cnc(NC2CCN(S(C)(=O)=O)CC2)nc1N`, the Potency in assay [1] was 2.64 µM (active); in assay [2] it was 2.64 µM (active); in [3] it was 1.32 µM (active); in assay [9], 1.87 µM (active); in assay [5] it was 1.66 µM (active); in assay [6], 2.09 µM (active). Also, the Potency is 2.35 µM (active) in assay [8] and 1.32 µM (active) in [10].
As to `Cc1nc2cnc3ccc(C#Cc4cccnc4)cc3c2n1-c1ccc(C(C)(C)C#N)cc1`, the Potency in [1] was 1.32 µM (active); in assay [2], 0.148 µM (active); in [9], 0.0264 µM (active); in assay [5] it was 0.0743 µM (active); in assay [6], 0.166 µM (active); in [7], 0.0833 µM (active).
In the case of `COc1cc2ncnc(Nc3ccc(F)c(Cl)c3)c2cc1NC(=O)C=CCN1CCCCC1`, the Potency in [1] was 18.7 µM (active); in assay [2], 18.7 µM (active); in [3] it was 18.7 µM (active); in assay [9] it was 4.69 µM (active); in [5], 13.2 µM (active); in [6], 16.6 µM (active). The Potency in assay [8] was 23.5 µM (active); in assay [10], 2.35 µM (active).
